# KB-V1 cytotox = qHTS assay for MDR1-selective chemotherapeutics: Primary screen using the drug-selected MDR subline cells KB-V1; KB-V1 MDR cells viability, CellTiter-Glo, 72 h; Potency, µM (highest dose often 46.1 µM), most hits filed as cytotoxic; hit rate 3.4% among 400,000; also: nearly all actives have a fitted effect of over 60% in size
#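 Cells of the MDR subline KB-V1 are plated, dosed with compound at multiple concentrations, and incubated 72 h at 37 degrees C; CellTiter-Glo is then added and luminescence read after 10 min.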
# HT1080NT lethal = qHTS for induction of synthetic lethality in tumor cells producing 2HG: qHTS for the HT-1080-NT fibrosarcoma cell line; HT-1080-NT fibrosarcoma viability, CellTiter-Glo ATP luminescence, 48 h; Potency, µM (series often up to 46.1 µM), most hits filed as cytotoxic; hit rate 1.6% among 360,000;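 also: NT is the 2HG producing partner of a matched IDH1 knockdown line; nearly all actives have a fitted effect of over 55% in size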
#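 Read-out is CellTiter-Glo luminescence after 10 minutes at room temperature, following 48 hours' compound treatment of HT-1080-NT cells (750 cells/well, RPMI, 5% FBS, 37 degrees C).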
# KB-3-1 cytotox = qHTS assay for MDR1-selective chemotherapeutics: Primary screen using the parental adenocarcinoma cell KB-3-1 | hit rate 1.4% among 400,000 | KB-3-1 viability, CellTiter-Glo ATP luminescence, 72 h | Potency, µM (top dose mostly 46.1 µM), most hits filed as cytotoxic; also: nearly all actives have a fitted effect of over 60% in size
#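 KB-3-1 cells, DMEM (no phenol red) + 10% FBS; compound by pin transfer, 72 h, 37 °C. Readout: CellTiter-Glo luminescence after 10 min. Data normalized, curve-fitted.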
# HT1080 IDH1KD tx = qHTS for induction of synthetic lethality in tumor cells producing 2HG: qHTS for the HT-1080-IDH1KD cell line; HT-1080 IDH1 knockdown viability, ATP luminescence, 48 h; Potency, µM (top dose mostly 46.1 µM), most hits filed as cytotoxic; hit rate 2% among 360,000
#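 Assay cells: HT-1080 with IDH1 knockdown, 750 per well, RPMI/5% FBS. Exposure: 48 h at 37 °C following 2 h pre-incubation. Read: CellTiter-Glo luminescence; fitted concentration-response, curve class assigned.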
# A number is an active result; . = inactive; ? = inconclusive; / = no result given. Only some compounds are listed: those with a hit (about 5.7% of all), similar ones and a draw of the others. Calls follow the shape of the dose curve; as a rule, active = well fitted curve in the direction sought with a large enough effect; inconclusive = small, poorly fitted or top-dose-only effect, or another doubt; inactive = no such curve, though single readings can be large; an effect the other way counts as inactive or inconclusive.
SMILES,KB-V1 cytotox,HT1080NT lethal,KB-3-1 cytotox,HT1080 IDH1KD tx
O=C1/C(=C/c2ccncc2)SC(=S)N1Nc1ccccc1,.,?,.,5.8µM
C=C(C)CNC(=S)NNC(=O)CCn1c2cc(Cl)ccc2c2ccc(Cl)cc21,?,.,.,.
CC(=O)Nc1cccc(NC(=O)c2ccco2)c1,.,.,.,.
COc1cc(C(=O)Nc2nc(C)c(Cc3ccc4c(c3)OCO4)s2)cc(OC)c1OC,1.5µM,4.1µM,.,4.6µM
O=C(Nc1cccc(F)c1)c1oc2ccccc2c1NC(=O)C12CC3CC(CC(C3)C1)C2,.,/,.,/
Cc1ccc(C2(CCNCc3ccc(N(C)C)cc3)CCOC(C(C)C)C2)cc1 (configuration not stated),?,23.1µM,?,18.4µM
CCN(C(=O)Cn1ncc2c1-c1cc(C)ccc1OC2)c1cc(Cl)ccc1OC,.,/,.,/
CCCCOC(=O)CSC1=C(C#N)C(c2ccc3c(c2)OCO3)CC(=O)N1 (configuration not stated),.,.,.,.
O=C(Cc1ccc(Cl)cc1)Nc1ccc(-c2cc3ccccc3oc2=O)c(Cl)c1,2.3µM,6.5µM,1.3µM,6.5µM
CCOc1ccc(S(=O)(=O)Nc2cc3c(C(=O)OC)c(COC)oc3c3ccccc23)cc1,15µM,/,3.7µM,/
CCn1c(=O)cc(OCC(=O)NCc2ccc(C)o2)c2ccccc21,18µM,.,.,.
COc1ccccc1CNC(=O)Nc1nc(C(N)Cc2ccc(Cl)cc2)cs1 (configuration not stated),.,14.6µM,?,20.6µM
COc1ccc(C(=O)/C=C/C(=O)N(Cc2ccccc2)C(C(=O)NC2CCCCC2)c2ccncc2)c(O)c1 (configuration not stated),0.92µM,.,.,.
O=C(NCc1ccccc1)C1CCN(S(=O)(=O)Cc2ccccc2)CC1,.,/,.,/
O=C(CSc1nc2ccccc2n1S(=O)(=O)c1cccc([N+](=O)[O-])c1)NCCc1ccccc1,3.7µM,.,?,.
CC12CC3CC(C)(C1)CC(C(=O)NCc1ccco1)(C3)C2,.,.,.,.
O=C1N/C(=C\c2ccc(O)cc2)C(=O)c2ccccc21,.,?,?,18µM
Cc1ccc(Cl)cc1NC(=O)C1CCN(c2nnc(C)c3c(C)n(-c4ccccc4)nc23)CC1,.,/,.,/
Cc1nn(Cc2ccc(Cl)cc2Cl)c(C)c1NC(=O)c1ccc(COc2cc(Cl)ccc2Cl)o1,.,.,?,.
COc1ccc2[nH]c(C(=O)N/N=C/c3ccc(O)cc3O)cc2c1,.,?,.,2.3µM
COc1ccc(C2=Nn3c(nnc3-c3ccccc3Cl)SC2)cc1OC1CCCC1,.,/,?,/
CCN(Cc1ccc2c(c1)OCCO2)C(=O)CN1C(=O)NC2(CCCCC2)C1=O,18µM,.,.,.
Cc1cc(C)c(S(=O)(=O)Nc2ccc(-c3ccc(N4CCCCC4)nn3)cc2)c(C)c1,.,/,.,/
Cn1nc(-c2ccccc2)c(C(=O)Nc2ccc(Cl)cc2)c1Cl,.,.,.,.
Cc1cc(C(=O)CCl)c(C)n1-c1cccc([N+](=O)[O-])c1,23µM,?,16µM,?
SMILES,KB-V1 cytotox,HT1080NT lethal,KB-3-1 cytotox,HT1080 IDH1KD tx
O=C(Nc1ccccc1-c1ccccc1)C1CCCC1,?,?,7.3µM,?
Cc1ccc(CNc2ncnc3onc(C)c23)cc1,.,/,.,/
COc1ccc2cc(C(c3nnnn3CCc3ccccc3)N3CCCC(C)C3)c(=O)[nH]c2c1 (configuration not stated),18µM,.,.,.
O=[N+]([O-])c1ccccc1/C=N/N1CCN(c2ccccn2)CC1,15µM,.,.,.
CCc1ccc(NC(=O)CN2C(=O)c3cccc4cccc2c34)cc1,.,/,.,/
COc1ccc(C(=O)/C=C/C(=O)N(Cc2ccc(F)cc2)C(C(=O)NC2CCCCC2)c2ccncc2)c(O)c1 (configuration not stated),0.73µM,.,?,.
Cc1cccc(CN2CCc3c(OCC(=O)NCc4ccco4)cccc3C2=O)c1,15µM,.,.,.
Clc1ccc(-c2cc3ncc4c(n3n2)-c2ccccc2OC4)cc1,?,/,.,/
O=C(Nc1ccccc1)c1ccc(CN2CCc3ccccc3C2)cc1,?,.,?,.
CC1=C(c2ccc(C)c(C)c2)S(=O)(=O)N(Cc2ccc(C(=O)Nc3cc(F)ccc3F)cc2)C1=O,.,/,.,/
Cn1c(=O)oc2cc(S(=O)(=O)N3CCCC(C(=O)NCCc4ccc(Cl)cc4)C3)ccc21 (configuration not stated),.,/,.,/
CCOc1cccc(NC(=O)C2CC(=O)N(CC)C(=Nc3ccc(F)cc3)S2)c1 (configuration not stated),?,/,.,/
COc1ccc(-c2nn(-c3ccccc3)cc2/C=C/C(=O)OCC(=O)Nc2ccccc2C#N)cc1,?,.,?,.
CCc1cccc(C)c1NC(=O)CSc1nnc(CCCOc2ccc(Cl)cc2Cl)n1C,4.6µM,.,18µM,?
COC(=O)[C@@]12C[C@@H](CC(=O)NCC34CC5CC(CC(C5)C3)C4)C(=O)N(Cc3cccc4ccccc34)C1=CCC(C)(C)C2,.,.,?,.
COc1cc(C2c3c(oc4ccc(F)cc4c3=O)C(=O)N2Cc2ccc3c(c2)OCO3)ccc1O (configuration not stated),.,/,.,/
CCCOc1ccccc1C1CC(=O)Nc2cc3c(cc21)OCCO3 (configuration not stated),2.6µM,1.3µM,1.3µM,1.5µM
COC(=O)c1cn(NC(=O)/C=C/c2cc(OC)ccc2OC)c(=O)c2ccccc12,8.2µM,.,.,.
CCOC(=O)NC(NC(=S)Nc1ccc(OC)cc1)C(Cl)(Cl)Cl (configuration not stated),.,.,.,.
Cc1cc(N2CCC(C)CC2)nc(NCc2ccccc2)n1,.,.,13µM,.
COc1ccc(S(=O)(=O)N2CCOCC2)cc1NC(=O)CN1CCCC1,.,.,.,.
CCC1=C/C(=C/c2sc3ccccc3[n+]2CC)CC(C)(C)C1,?,23µM,?,?
CCOc1ccc(C(=O)C(C)OC(=O)C2CCN(c3ccc(C(F)(F)F)cn3)CC2)cc1 (configuration not stated),?,.,?,.
CCCC(=O)OCC(=O)NCc1ccc(Cl)cc1,.,.,.,.
CCOc1ccc(CCNC(=O)c2cnc3c(-c4ccc(F)cc4)c(C)nn3c2C)cc1OCC,.,/,.,/
CCN(CC)C(=O)CNC(=S)N(CCCN1CCOCC1)Cc1cccs1,7.3µM,.,.,.
CCOc1ccc(C(=O)Nc2nnc(C3=COCCO3)o2)cc1,?,.,0.0012µM,.
CCCCOc1ccccc1NC(=O)Cn1c(-c2cncs2)nc2ccccc21,.,/,.,/

# Assay outcomes as filed in PubChem.
